Compound activity: PubChem BioAssay, National Center for Advancing Translational Sciences (NCATS)
The entries come from a sample that favours hits as a whole.
CHX counter: affects cycloheximide protein synthesis inhibition readout, counter-screen; max response, %; 300,000 tested, 12% active; AID 2314; cell reporter, cycloheximide protein synthesis inhibition counterscreen; in the data active = max response mostly above about 13%, no sharp cut-off; inactive = mostly below about 14%; also: read at 38.3 µM for the half of the compounds with a filed dose; 0% is about no effect
NS1 inh: inhibitors of influenza NS1 protein function; 270,000 tested, 0.4% active; Potency, µM (highest dose often 46.1 µM), without a hit: at the top dose activity, positive = more growth; AID 2326; also: potency is read from the fitted curve at half-maximal effect; actives are rising curves; nearly all actives have a fitted effect of over 50% in size
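Growth recovery, yeast-based: influenza A NS1 expressed in S. cerevisiae causes slow growth, and suppressors are detected by OD600. The parent strain without NS1 is used as positive control.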
TbPYK inhibitor: T. brucei pyruvate kinase inhibition | TbPYK enzyme, Kinase-Glo Plus ATP luminescence, 45 min | AID 624173 | Q57TT1 | 410,000 tested, 0.12% active | Potency, µM (doses to about 76.8 µM), for inactives: top-dose activity, negative = inhibition, most hits filed as inhibitors; active = well fitted curve in the direction sought with a large enough effect; inconclusive = small, poorly fitted or top-dose-only effect, or another doubt; inactive = no such curve, though single readings can be large; an effect the other way counts as inactive or inconclusive; also: potency is read from the fitted curve at half-maximal effect; % is scaled to controls: 0 for no effect and ±100 for the full control effect; nearly all actives have a fitted effect of over 50% in size
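Assay buffer: 50 mM TEA pH 7.2, 100 mM KCl, 10 mM MgCl2, 0.05% BSA, 0.01% Tween-20. Pyruvate kinase from T. brucei plus substrate met compound, then ADP (130 uM final). Luminescence was read post 45 min RT.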
LmPK inhibitor: blocks Leishmania mexicana pyruvate kinase activity; purified LmPK, Kinase-Glo ATP luminescence, 1 h; 290,000 tested, 0.37% active; Potency, µM (series often up to 57.5 µM), for the others: at the top dose activity change, negative = inhibition, hits mostly inhibitors; Q27686; active = well fitted curve in the direction sought with a large enough effect; inconclusive = small, poorly fitted or top-dose-only effect, or another doubt; inactive = no such curve, though single readings can be large; an effect the other way counts as inactive or inconclusive; also: potency is read from the fitted curve at half-maximal effect; % is scaled to controls: 0 for no effect and ±100 for the full control effect
Target sequence (Q27686 whole entry, looked up): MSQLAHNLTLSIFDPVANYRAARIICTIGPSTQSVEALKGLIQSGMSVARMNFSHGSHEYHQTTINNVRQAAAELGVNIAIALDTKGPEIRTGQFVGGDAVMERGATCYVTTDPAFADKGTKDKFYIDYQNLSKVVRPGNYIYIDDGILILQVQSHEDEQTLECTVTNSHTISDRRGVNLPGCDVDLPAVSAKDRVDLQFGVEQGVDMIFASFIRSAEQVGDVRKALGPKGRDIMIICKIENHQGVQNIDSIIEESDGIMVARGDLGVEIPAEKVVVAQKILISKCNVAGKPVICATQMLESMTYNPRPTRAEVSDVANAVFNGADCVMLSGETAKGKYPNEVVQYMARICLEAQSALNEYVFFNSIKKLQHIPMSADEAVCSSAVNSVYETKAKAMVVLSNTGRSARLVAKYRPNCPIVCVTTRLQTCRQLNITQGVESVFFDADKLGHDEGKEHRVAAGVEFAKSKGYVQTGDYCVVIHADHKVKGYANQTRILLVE
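qHTS format; LmPK 0.1 nM; substrates PEP 0.5 mM and ADP 0.1 mM. One-hour room-temperature incubation, then coupled luciferase luminescence; 0.5 nM enzyme wells mark activation.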
Shiga inhibitor: inhibitors of Shiga toxin in Vero cells; Vero cells, Shiga toxin protein synthesis inhibition reporter; inhibition, % at 38.7 µM; 290,000 tested, 9.2% active; AID 2315; in the data active = inhibition mostly above about 28%, no sharp cut-off; inactive = mostly below about 43%; also: 0% is about no effect
SARS PLP yeast: blocks SARS-CoV papain-like protease in a yeast assay; S. cerevisiae expressing SARS-CoV PLpro, growth rescue; AID 485353; 330,000 tested, 0.19% active; Potency, µM (series often up to 32.9 µM), for the others: at the highest dose activity, positive = growth rescue, hits mostly activators; also: potency is read from the fitted curve at half-maximal effect; 0% is about no effect; nearly all actives have a fitted effect of over 55% in size
An asterisk follows results filed as active; ? = inconclusive; / = not tested or not shown; [ ] = dose if it differs, or a comment. Unless noted, calls follow the shape of the full dose curve.

SMILES	CHX counter	NS1 inh	TbPYK inhibitor	LmPK inhibitor	Shiga inhibitor	SARS PLP yeast
CCOC(=O)c1ccc(Nc2ncnc3nc[nH]c23)cc1	22.4*	2.9%	-8.2%	-14.9%	43.9*	2.4%
COc1cccc(/C=N/Nc2nn3cnnc3c3ccccc23)c1O	-1.0	13.2%	2.6%	0.9%	0.3	-3.1%
CCc1cccc(-n2nnc(S(=O)(=O)c3ccc(OC)cc3)c2C)c1	/	/	-9.4%	/	/	/
CCN1CCN(c2ccc(NC(=O)c3ccc(F)cc3)cc2Cl)CC1	30.1*	/	2.6%	6.4%	43.4*	5.1%
CC(C)=CCC/C(C)=C/C=C/C(C)=C/C=C/C(C)=C/C=C/C=C(C)/C=C/C=C(C)/C=C/C=C(\C)CCC=C(C)C	/	/	-1.8%	/	/	/
CCn1c2ccccc2c2nc3cc(C(=O)O)ccc3nc21	34.8*	-50.8%	-16.9%	3.2%	126.2*	0.0%
CN1C(N)=NC(=O)/C1=C\c1ccc(Br)cc1	13.3*	3.6%	-13.6%	2.1%	40.6	5.9%
O=C(O)CCC(=O)Nc1ccc(-n2ccc(C(F)(F)F)n2)cc1	24.7*	1.1%	-5.0%	-1.8%	42.0*	-0.5%
O=C(Nc1ccc(COc2ccccc2)cc1)Nc1cccc(C(=O)O)c1	17.2*	2.5%	-7.6%	-5.1%	19.6	1.7%
CCOC(=O)c1cc(S(=O)(=O)N2CCN(c3ccccc3)CC2)[nH]n1	/	/	-8.5%	/	/	/
O=c1[nH]c2cc3c(cc2cc1C(c1nnnn1Cc1ccccc1)N1CCCc2ccccc21)OCO3 (centres undefined)	15.7*	6.4%	-8.3%	0.6%	43.9*	-9.8%
CC1(C)NC(=O)N(CC(=O)N2CCN(c3ccc([N+](=O)[O-])cc3)CC2)C1=O	/	/	1.0%	/	/	2.3%
COc1ccc(C(=O)NCC(=O)OCc2c(Cl)cccc2Cl)cc1OC	/	/	0.8%	/	/	-0.5%
CN(C)c1ccc(NC(=O)c2sc(SCC(=O)Nc3nccs3)nc2N)cc1	33.1*	10.3%	-13.2%	2.8%	108.7*	-3.4%
CCCCN(C(C)=O)c1c(CC)nc2ccc(C(=O)NCc3cccs3)cn12	/	/	0.3%	/	/	/
COc1cccc(OCc2cc(C(=O)N3C[C@H]4C[C@@H](C3)c3cccc(=O)n3C4)no2)c1	60.2*	-10.3%	-3.8%	0.1%	51.8*	-0.2%
COC(=O)Nc1ccc(S(=O)(=O)Nc2ccc(C)cc2)cc1	-4.0	-5.8%	/	-7.6%	-7.5	1.5%
O=C(Nc1ccc2c(c1)CCC2)Nc1ccccc1F	46.6*	-15.5%	-0.1%	-19.7%	64.5*	-5.2%
COc1cc(Cl)ccc1OCc1cc(C(=O)N(C)CC2CCCCO2)no1 (centres undefined)	40.3*	-10.9%	-3.3%	6.5%	88.3*	-6.5%
COc1ccccc1C(=O)Nc1nnc(C)s1	39.0*	-49.0%	-0.7%	-14.1%	81.4*	6.1%
CCSc1nnc(NC(=O)NC2CCCCC2)s1	35.7*	/	-2.0%	12.1%	48.9*	-0.6%
CCOc1ccc(NC(=O)c2nc(S(=O)(=O)Cc3ccccc3F)ncc2Cl)cc1	-10.8	/	-8.2%	/	19.8	/
O=C1c2ccccc2C(=O)C1Cc1cccc2ccccc12	20.2*	-0.6%	-5.5%	19.9%	66.1	0.3%
CCCCc1cc2c(cn1)=C(OC(=O)C1CCCC1)C(C)(OC(=O)CC)C(=O)C=2 (centres undefined)	/	/	/	0.8%[11.5 µM]	/	/
COc1ccc(OCc2cc(C(=O)N(C)CCC3CCOCC3)no2)c(Cl)c1	31.6*	-24.4%	-24.4%	-7.4%	60.4*	-4.3%
SMILES	CHX counter	NS1 inh	TbPYK inhibitor	LmPK inhibitor	Shiga inhibitor	SARS PLP yeast
c1ccc(C2=Nc3ccccc3SC2c2nc3ccccc3[nH]2)cc1 (centres undefined)	36.3*	-29.9%	/	0.2%	86.8*	/
Oc1ccc(CCNCCCCCCNCCc2ccccc2)cc1O	/	/	10.4%	/	/	/
O=C(O)c1ccc(NC(=S)Nc2ccc(S(=O)(=O)Nc3ccccn3)cc2)cc1	/	/	-4.4%	/	/	/
O=c1c2nc(Br)n([C@@H]3O[C@@H]4CO[P@@](O)(=S)O[C@H]4[C@H]3O)c2nc2[nH]c(-c3ccccc3)cn12	2.1	/	/	/	-9.9	/
Clc1ccc(Cn2nnc(-c3ccc(N4CCOCC4)cc3)n2)cc1	-5.1	-2.8%	-5.5%	-0.3%	-13.9	-4.3%
COc1ccc2occ(C(=O)c3ccccc3)c2c1	37.7*	/	-4.7%	-5.9%	66.1*	-0.9%
O[C@@H](CNC[C@H](O)c1ccccc1)c1ccccc1	1.6	-2.5%	-9.3%	-0.6%	-3.5	-8.9%
COc1ccccc1N1CCN(c2nc3ccccn3c(=O)c2C=O)CC1	29.2*	-2.7%	-10.0%	0.9%	34.9*	-0.7%
Cc1c(C(=O)OC(C)C)[nH]c2c1C(=O)CC(C)(C)C2	11.3*	-4.7%	-5.5%	3.9%	-2.1	-6.0%
C=C(C)C(=O)OCC(=O)NCc1ccccc1	35.7*	/	-14.0%	-1.1%	114.2*	-3.5%
CN1CCN(/N=C/c2nc(-c3ccccc3Cl)n3ccccc23)CC1	-1.6	15.2%	8.1%	-0.6%	-11.8	1.2%
CCN(CC)C(=O)c1cccc2nc3ccccc3nc12	-2.0	-1.8%	1.6%	5.9%	3.6	-1.1%
NS(=O)(=O)c1ccc(NC(=O)CN2CCN(c3ccc(F)cc3)CC2)cc1	/	/	3.7%	/	/	/
CO/N=C/c1ccc(Oc2ccc(C)cc2)nc1	26.8*	-21.8%	-3.3%	-0.9%	44.9*	8.4%
COc1ccc(/C=N/NC(=O)c2cc(-c3ccccc3OC)nc3ccccc23)cc1COC(C)=O	-2.1	16.4%	0.8%	0.8%	-10.6	5.5%
Cc1nn(Cc2ccccc2Cl)c(C)c1NC(=O)c1noc2c1CCCCC2	20.5*	-57.8%	-2.0%	-3.6%	3.5	-6.9%
NC(=O)C1CCN(c2nc(-c3ccc(Br)cc3)cs2)CC1	19.8*	1.7%	3.6%	0.6%	28.3	-10.2%
O=C(c1ccccc1)N1CCN(CC#Cc2ccccc2)CC1	28.8*	-18.6%	-1.5%	-7.8%	81.5*	0.9%
COc1ccc(NC(=O)CC2CCCC2)cc1OC	15.0	-2.1%	-1.2%	-3.9%	-5.2	-0.4%
COC(=O)c1ccc(N2C(=O)C3CC=CC(C)C3C2=O)cc1 (centres undefined)	8.9	/	4.9%	7.0%	2.0	5.2%
CC(C)c1ccc(NC(=O)C2CCN(C(=O)[C@@H]3Cc4ccccc4CN3)CC2)cc1	22.9*	-8.3%	6.1%	0.1%	45.7*	1.5%
Cc1nc(/N=C(\N)Nc2ccccc2)nc2ccccc12	15.9*	-9.0%	/	2.4%	43.4	-4.1%
COc1ccc(C(=O)Nc2ccc(OCc3cc(=O)n4ccsc4n3)cc2)cc1OC	/	/	-4.9%	/	/	/
CC(=O)Oc1ccc(Oc2ccc(-c3noc(C)n3)cc2)cc1	32.1*	-16.0%	6.6%	-6.3%	82.6*	-4.3%
C/C(=N\N=C\c1ccc(N(C)C)cc1)c1cccc([N+](=O)[O-])c1	37.2*	-12.6%	-12.8%	-9.4%	49.9*	-17.9%
O=C(NCCc1ccc(Cl)cc1)c1ccc(CS(=O)Cc2cccc(Cl)c2)o1 (centres undefined)	/	/	-2.6%	/	/	/
